APOBEC3A inh: APOBEC3A ssDNA deaminase inhibitors, primary screen, selectivity assay for APOBEC3G inhibitor project, biochemical, FAM/TAMRA oligo cleavage fluorescence; AID 493011, 2011; 330,000 compounds, 0.41% hits; recombinant A3A, FAM/TAMRA ssDNA deamination fluorescence; DNA dC->dU-editing enzyme APOBEC-3A (Homo sapiens), P31941; inhibition, % at 20 µM;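 active = at least 40% inhibition at 20 µM here, with at most 30% in a related deaminase screen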;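 also: plate controls were A3A with DMSO for no effect and wells lacking A3A enzyme for full effect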
Target sequence (P31941 whole entry, looked up): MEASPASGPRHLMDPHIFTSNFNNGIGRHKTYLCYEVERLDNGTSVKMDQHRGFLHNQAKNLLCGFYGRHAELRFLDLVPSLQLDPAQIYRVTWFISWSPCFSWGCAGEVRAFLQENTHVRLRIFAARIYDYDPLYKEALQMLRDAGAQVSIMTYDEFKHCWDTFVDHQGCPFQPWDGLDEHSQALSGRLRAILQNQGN
A3G deaminase: APOBEC3G DNA deaminase inhibitors, primary screen, biochemical, fluorescence, single-stranded DNA substrate, uHTS | inhibition, % at 20 µM | recombinant A3G, ssDNA deamination FAM/TAMRA fluorescence | 330,000 compounds, 0.28% hits | DNA dC->dU-editing enzyme APOBEC-3G (Homo sapiens), Q9HC16;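 active = inhibition of at least 40% at 20 µM, with no more than 30% in the related APOBEC3A deaminase screen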;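 also: plate controls were DMSO wells with A3G for no effect and wells lacking A3G enzyme for full effect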
Target sequence (Q9HC16 whole entry, looked up): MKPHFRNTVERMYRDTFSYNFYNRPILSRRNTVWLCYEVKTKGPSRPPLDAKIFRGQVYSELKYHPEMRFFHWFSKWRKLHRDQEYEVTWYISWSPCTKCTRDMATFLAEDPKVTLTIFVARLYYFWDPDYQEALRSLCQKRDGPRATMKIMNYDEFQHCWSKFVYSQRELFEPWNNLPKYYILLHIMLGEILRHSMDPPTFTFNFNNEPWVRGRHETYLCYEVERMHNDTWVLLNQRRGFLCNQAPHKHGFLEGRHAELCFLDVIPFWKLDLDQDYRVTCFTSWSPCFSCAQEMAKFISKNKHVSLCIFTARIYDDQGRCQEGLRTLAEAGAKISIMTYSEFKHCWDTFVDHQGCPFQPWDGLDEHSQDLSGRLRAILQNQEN
VLA-4 inh: inhibition in human VLA-4 binding assay, primary screen, VLA-4 allosteric modulator project, MLPCN library, flow cytometry, VLA-4 expressing cells; ligand binding flow cytometry; 330,000 compounds, 0.2% hits; inhibition, % (about 7 µM as worked out from the volumes in the protocol); Integrin alpha-4 (Homo sapiens), P13612; in the data active = inhibition above about 50%
GRK2 aptamer HTS: compounds blocking aptamer binding on GRK2 – biochemical, human GRK2, bead flow cytometry, HTS, primary screen; Beta-adrenergic receptor kinase 1 (Homo sapiens), P25098; FAM-aptamer displacement from GRK2; 330,000 compounds, 0.59% hits; AID 488847, 2010; inhibition of aptamer binding, % at 10 µM;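 active = inhibition of aptamer binding above 40%, roughly 3 SD of noise, on plates passing a quality check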;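 also: median bead fluorescence of bound FAM aptamer so fluorescent compounds give negative values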
APOBEC3A confirm: APOBEC3A deaminase inhibitors, retest, confirmation, selectivity assay for APOBEC3G inhibitor project, biochemical, single concentration, fluorescence readout | shares compounds with APOBEC3A inh | recombinant A3A, ssDNA deaminase UDG fluorescence assay | inhibition, % at 20 µM | 1,400 compounds, 63% hits | AID 493151, 2011;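 active = inhibition reaching a set limit, 80% of the first screen's cutoff, at 20 µM in any replicate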;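 also: plate controls were DMSO wells with A3A for no effect and wells lacking A3A enzyme for full effect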
UDG ctr A3A: E. coli UDG inhibitors, confirmation, counter-screen for APOBEC3A inhibitor project, biochemical, single concentration, fluorescence, FAM/TAMRA oligo | shares compounds with APOBEC3A inh | UDG counterscreen, FAM/TAMRA uracil oligo fluorescence | inhibition, % at 20 µM | 1,000 tested, under 10 active; call rule not given here
* = called active by the depositor; i = inactive; x = no result given. Hits are enriched below; roughly 1.4% of the tested compounds scored in any of these assays.

SMILES	APOBEC3A inh	A3G deaminase	VLA-4 inh	GRK2 aptamer HTS	APOBEC3A confirm	UDG ctr A3A
CCn1c2ccccc2c(=O)c2ccccc21	64*	17	-1	4	19	x
O=C(/C=C/c1ccco1)Nc1scc(-c2ccccc2)c1C(=O)O	59*	19	4	11	69*	0
O=C(c1cccc2ccccc12)N1CCN=C1SCc1ccc([N+](=O)[O-])cc1	1	-7	-1	2	x	x
Cc1ccc2nc3c(nc2c1C)C(O)=C3O	65*	-4	7	1	7	8
N#CC1=C(N)SC(N)=C(C#N)C1CCc1ccccc1	-1	-4	2	0	x	x
CCCCN(C(=O)c1ccc([N+](=O)[O-])o1)c1c(N)n(CC(C)C)c(=O)[nH]c1=O	44*	9	-4	0	9	x
Cc1cccc(NC(=O)c2ccccc2NC(=O)c2ccccc2)n1	2	9	-16	0	x	x
O=C(NC(=S)Nc1ccccc1C(=O)O)c1cncc(Br)c1	41*	12	0	0	18*	-3
Cc1ccc(C)c(OCc2cc(C(=O)N(C)Cc3nccs3)no2)c1	-7	-7	14	1	x	x
O=C(c1cc2ncc(Br)cn2n1)N1CCN(C(=O)c2ccco2)CC1	42*	0	9	17	34*	-2
Cc1ccc(S(=O)(=O)N2CCCCC2)cc1NC(=O)c1cccs1	-2	-4	11	26	x	x
CCCCCCCn1c2c(c(=N)c3ccccc31)CCC2	74*	21	-8	0	78*	-2
COc1ccc(C(C(=O)NCCC(C)C)N(CCO)C(=O)c2snc(C(N)=O)c2N)cc1 (stereo not drawn)	77*	0	-7	0	-1	x
Cc1cc2c(cc1C)C(c1ccccc1F)CC(=O)N2 (stereo not drawn)	1	0	9	x	x	x
CCN(CC)S(=O)(=O)c1ccc(OC)c(NC(=O)Cc2cccs2)c1	43*	16	-1	1	25	x
O=C1NC(=S)SC1=C1CCCC1	62*	21	1	34	58*	-3
CCCCCCCCNC(=O)c1cccnc1SCC(=O)Nc1ccc(OC)cc1OC	-2	-3	15	1	x	x
O=C(Oc1ccc(Cl)c(Cl)c1)C1=CC=CN2CCS(=O)(=O)N=C12	-4	-5	4	0	x	x
COc1ccc(CCNC(=O)CSc2nc(-c3ccco3)cc(C(F)(F)F)n2)cc1OC	4	0	9	0	x	x
O=C(NCCO)c1ccc2c(c1)S(=O)(=O)c1ccccc1C2=O	3	13	-8	0	x	x
CN(C)c1ccc(/C=C/c2ccc3ccccc3[n+]2C)cc1	27	21	i	2	x	x
FC(F)(F)c1cccc(Cn2c3[n+](c4ccc(C(F)(F)F)cc42)CCCCC3)c1	49*	21	12	0	75*	4
CC(=O)c1ccc2c3c(cccc13)C(=O)N(c1c(C)nn(C)c1C)C2=O	48*	28	0	0	4	x
CC(=O)c1c(C)n([O-])c2cc(F)c(F)cc2[n+]1=O	4	5	-20	5	x	x
CCOC(=O)c1c(NC(=O)COC)sc(C(C)=O)c1C	1	-1	5	1	x	x
SMILES	APOBEC3A inh	A3G deaminase	VLA-4 inh	GRK2 aptamer HTS	APOBEC3A confirm	UDG ctr A3A
Cc1ccc(NC(=O)CN(C)CC(=O)Nc2ccc(F)c(Cl)c2)cc1	61*	16	-5	0	4	x
CC(=O)c1ccc(Sc2nnnn2-c2ccccc2)c([N+](=O)[O-])c1	-2	-4	17	1	x	x
Cc1nn(C)cc1S(=O)(=O)Nc1ncccn1	-5	-13	24	3	x	x
CC1(C)CC(NNCCC#N)=CC(=[N+]2CCCC2)C1	17	2	-11	0	x	x
Cn1c(CNc2ccc(Br)cc2)nc2ccccc21	-2	-7	7	0	x	x
O=C(CSc1nnc(COc2ccccc2Cl)o1)NC(=O)NCc1ccco1	59*	23	25	8	22*	-1
CC(C)(C)NS(=O)(=O)c1ccc(-c2csnn2)s1	2	-3	13	2	x	x
C=CCN=C1N[C@@H](c2ccccc2)C(C(=O)OC)=C(C)N1CC	66*	23	10	0	58*	2
CCOc1ccc(N(CC(=O)Nc2ccccc2)S(C)(=O)=O)cc1	43*	9	1	0	64*	-4
Cc1cc(C)c(C)c(S(=O)(=O)N2CCC(C(=O)Nc3ccc(S(=O)(=O)N4CCOCC4)cc3)CC2)c1C	41*	4	8	0	2	x
Cc1cc(-c2n[nH]c(=S)n2Cc2ccccc2)cs1	-4	29	6	2	x	x
CCSc1ccc2cc(OC)ccc2[n+]1CC	78*	28	11	3	70*	-3
CCCc1nc2nc(C)c(NS(=O)(=O)c3ccc([N+](=O)[O-])cc3)c(=O)n2[nH]1	-6	1	0	2	x	x
O=C1CC(=O)N(CCc2ccccc2)C(=O)N1CCc1ccccc1	1	1	2	0	x	x
CCN(CC(=O)Nc1c(F)cccc1F)C(=O)CCNS(=O)(=O)c1ccc(C)c(C)c1	49*	-9	3	0	5	0
COc1ccc(NC(=O)Cc2coc3cc(C)c(C(C)C)cc23)cc1S(=O)(=O)N1CCOCC1	49*	11	17	6	10	x
CCN1C(=NCCCOC(C)C)N[C@@H](c2ccccc2)[C@H](C(=O)OC)[C@H]1C	44*	14	13	6	61*	-2
O=C(OCc1cc(=O)n2c(n1)sc1ccccc12)c1ccc(O)cc1	21	10	5	7	x	x
Cc1cc(C)n2nc(C(=O)OCC(=O)c3ccccc3Cl)nc2n1	-4	-6	2	5	x	x
Nc1cc2c3c(cccc3c1)C(=O)N(CCN1CCCC1)C2=O	x	x	-84	9	x	x
COc1ccc(-n2nc(C(=O)NCc3ccco3)c3c4ccccc4n(C)c3c2=O)cc1	-5	-6	-5	4	x	x

Screens as filed in PubChem.
